# Data taken from paper PMC7862700, “An all-to-all approach to the identification of sequence-specific readers for epigenetic DNA modifications on cytosine”.
# What was measured:
# Assay in all cases: DAPPL (digital affinity profiling via proximity ligation, sequencing); 10 mM Tris-HCl pH 7.5, 50 mM NaCl, 1 mM DTT, 4% glycerol, room temperature, 30 min; GST-TFs on glutathione beads, 16-mer random dsDNA library, 0.1% formaldehyde crosslink after washing; high values mean tight binding
# FLI1 = target: T1, FLI1 (Homo sapiens, UniProt Q01543 1-452); conditions: protein: recombinant; tags: N-terminal GST; dsDNA, one strand shown
# T1 sequence: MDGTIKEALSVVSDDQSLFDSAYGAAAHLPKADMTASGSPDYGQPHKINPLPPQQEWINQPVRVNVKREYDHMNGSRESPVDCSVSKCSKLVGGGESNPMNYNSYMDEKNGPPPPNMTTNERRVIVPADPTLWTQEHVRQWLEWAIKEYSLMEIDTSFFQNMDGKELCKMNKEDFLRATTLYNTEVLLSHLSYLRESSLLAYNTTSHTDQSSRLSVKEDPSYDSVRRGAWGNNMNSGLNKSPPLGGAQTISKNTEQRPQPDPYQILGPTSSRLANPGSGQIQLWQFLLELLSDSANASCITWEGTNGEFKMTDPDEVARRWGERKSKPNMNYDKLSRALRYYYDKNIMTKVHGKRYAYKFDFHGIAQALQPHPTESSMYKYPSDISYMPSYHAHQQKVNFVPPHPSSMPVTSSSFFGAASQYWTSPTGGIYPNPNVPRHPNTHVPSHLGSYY
# How it was run: (§1)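 A tag-only sample was pooled with DNA-barcoded human transcription factors that had been expressed in yeast as GST fusions and captured on glutathione beads. The pools were incubated for 30 min at room temperature with 200 nmole of a random double-stranded 16-mer DNA library in Tris/NaCl/DTT/glycerol buffer, then washed, crosslinked with 0.1% formaldehyde, proximity-ligated (BsaI/T4 ligase, 1 h, 37 °C), PCR-amplified and sequenced on an Illumina NextSeq500. Binding signal is each hexamer's read frequency for a factor divided by its frequency for the tag-only sample.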
# ELK1 = target: T2, ELK1 (Homo sapiens, UniProt P19419 1-428); conditions: protein: recombinant; tags: N-terminal GST; dsDNA, one strand shown
# T2 sequence: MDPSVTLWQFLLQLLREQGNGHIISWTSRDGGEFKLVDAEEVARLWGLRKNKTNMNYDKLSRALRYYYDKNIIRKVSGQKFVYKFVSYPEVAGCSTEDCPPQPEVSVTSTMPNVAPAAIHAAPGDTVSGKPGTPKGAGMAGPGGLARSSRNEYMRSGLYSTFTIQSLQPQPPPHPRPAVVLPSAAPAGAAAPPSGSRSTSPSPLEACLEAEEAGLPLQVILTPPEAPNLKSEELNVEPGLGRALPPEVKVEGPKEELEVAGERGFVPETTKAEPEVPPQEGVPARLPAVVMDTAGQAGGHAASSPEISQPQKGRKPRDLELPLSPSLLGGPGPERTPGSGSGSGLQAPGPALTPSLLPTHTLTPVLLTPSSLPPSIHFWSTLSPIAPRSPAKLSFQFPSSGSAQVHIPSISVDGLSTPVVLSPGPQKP
# How it was run: as §1
# GABPA = target: T3, GABPA (Homo sapiens, UniProt Q06546 1-454); conditions: protein: recombinant; tags: N-terminal GST; dsDNA, one strand shown
# T3 sequence: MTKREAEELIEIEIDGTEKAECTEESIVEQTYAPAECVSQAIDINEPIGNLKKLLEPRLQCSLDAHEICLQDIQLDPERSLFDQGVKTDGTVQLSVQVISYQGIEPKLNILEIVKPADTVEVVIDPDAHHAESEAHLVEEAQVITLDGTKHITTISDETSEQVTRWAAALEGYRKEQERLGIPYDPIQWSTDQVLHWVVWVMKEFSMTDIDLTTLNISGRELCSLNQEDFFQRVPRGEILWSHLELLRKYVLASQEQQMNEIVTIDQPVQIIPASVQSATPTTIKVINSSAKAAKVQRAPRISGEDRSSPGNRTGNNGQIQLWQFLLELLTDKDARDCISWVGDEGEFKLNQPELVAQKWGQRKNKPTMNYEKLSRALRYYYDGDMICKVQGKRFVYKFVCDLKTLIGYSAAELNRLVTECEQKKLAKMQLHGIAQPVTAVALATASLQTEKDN
# How it was run: as §1
# ERG = target: T4, ERG (Homo sapiens, UniProt P11308 1-479); conditions: protein: recombinant; tags: N-terminal GST; dsDNA, one strand shown
# T4 sequence: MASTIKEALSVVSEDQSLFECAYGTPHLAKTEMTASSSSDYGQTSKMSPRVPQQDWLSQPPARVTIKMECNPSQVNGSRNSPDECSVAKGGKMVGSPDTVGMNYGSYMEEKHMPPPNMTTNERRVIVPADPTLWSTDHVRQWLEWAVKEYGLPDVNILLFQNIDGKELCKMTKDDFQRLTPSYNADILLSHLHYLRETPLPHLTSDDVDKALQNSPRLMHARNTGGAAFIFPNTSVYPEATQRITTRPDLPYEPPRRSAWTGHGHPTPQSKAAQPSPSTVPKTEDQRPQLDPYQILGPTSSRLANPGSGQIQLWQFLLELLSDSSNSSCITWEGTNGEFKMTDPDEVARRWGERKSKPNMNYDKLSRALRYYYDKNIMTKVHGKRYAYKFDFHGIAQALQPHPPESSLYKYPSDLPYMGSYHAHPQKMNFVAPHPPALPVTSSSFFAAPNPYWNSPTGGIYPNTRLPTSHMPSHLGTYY
# How it was run: as §1
# ELF1 = ELF1 (Homo sapiens, UniProt P32519 1-619); conditions: protein: recombinant; tags: N-terminal GST; dsDNA, one strand shown
# ELF1, sequence (P32519 whole entry): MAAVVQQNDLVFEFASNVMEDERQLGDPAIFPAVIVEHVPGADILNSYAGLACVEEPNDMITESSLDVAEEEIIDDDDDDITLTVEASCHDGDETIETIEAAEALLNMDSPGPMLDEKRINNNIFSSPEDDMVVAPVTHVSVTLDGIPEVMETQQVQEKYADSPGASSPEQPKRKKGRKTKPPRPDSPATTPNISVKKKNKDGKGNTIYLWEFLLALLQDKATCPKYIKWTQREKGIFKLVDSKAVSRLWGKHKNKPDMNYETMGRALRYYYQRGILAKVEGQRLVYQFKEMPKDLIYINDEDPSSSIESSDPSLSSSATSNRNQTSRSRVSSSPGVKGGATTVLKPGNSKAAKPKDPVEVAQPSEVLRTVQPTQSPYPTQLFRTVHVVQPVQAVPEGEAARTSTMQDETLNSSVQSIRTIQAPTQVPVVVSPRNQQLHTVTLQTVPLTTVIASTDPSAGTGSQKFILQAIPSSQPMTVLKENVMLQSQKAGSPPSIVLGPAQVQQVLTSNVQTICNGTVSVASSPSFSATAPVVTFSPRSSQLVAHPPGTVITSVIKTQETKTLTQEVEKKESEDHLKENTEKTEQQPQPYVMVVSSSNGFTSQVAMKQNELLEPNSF
# How it was run: as §1
# EHF = target: T5, EHF (Homo sapiens, UniProt Q9NZC4 1-300); conditions: protein: recombinant; tags: N-terminal GST; dsDNA, one strand shown
# T5 sequence: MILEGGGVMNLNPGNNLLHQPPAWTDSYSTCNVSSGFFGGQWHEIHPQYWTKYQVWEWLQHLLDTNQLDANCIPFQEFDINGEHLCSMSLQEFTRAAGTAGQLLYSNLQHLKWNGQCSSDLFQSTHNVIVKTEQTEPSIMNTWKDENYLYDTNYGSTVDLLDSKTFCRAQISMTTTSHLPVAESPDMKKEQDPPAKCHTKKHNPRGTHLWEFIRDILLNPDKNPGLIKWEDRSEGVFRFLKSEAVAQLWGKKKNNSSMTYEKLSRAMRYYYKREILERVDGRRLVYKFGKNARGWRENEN
# How it was run: as §1
# SPI1 = SPI1 (Homo sapiens, UniProt P17947 1-270); conditions: protein: recombinant; tags: N-terminal GST; dsDNA, one strand shown
# How it was run: as §1
# SPIB = SPIB (Homo sapiens, UniProt Q01892 1-262); conditions: protein: recombinant; tags: N-terminal GST; dsDNA, one strand shown
# SPIB, sequence (Q01892 whole entry): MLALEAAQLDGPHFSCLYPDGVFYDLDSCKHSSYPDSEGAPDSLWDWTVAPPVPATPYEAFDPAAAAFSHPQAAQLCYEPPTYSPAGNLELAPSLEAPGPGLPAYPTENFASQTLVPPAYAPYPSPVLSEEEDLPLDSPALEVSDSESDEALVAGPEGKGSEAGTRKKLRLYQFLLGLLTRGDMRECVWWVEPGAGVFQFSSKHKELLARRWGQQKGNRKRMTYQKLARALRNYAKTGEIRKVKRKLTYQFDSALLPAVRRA
# How it was run: as §1
# ELK3 = target: T6, ELK3 (Homo sapiens, UniProt P41970 1-407); conditions: protein: recombinant; tags: N-terminal GST; dsDNA, one strand shown
# T6 sequence: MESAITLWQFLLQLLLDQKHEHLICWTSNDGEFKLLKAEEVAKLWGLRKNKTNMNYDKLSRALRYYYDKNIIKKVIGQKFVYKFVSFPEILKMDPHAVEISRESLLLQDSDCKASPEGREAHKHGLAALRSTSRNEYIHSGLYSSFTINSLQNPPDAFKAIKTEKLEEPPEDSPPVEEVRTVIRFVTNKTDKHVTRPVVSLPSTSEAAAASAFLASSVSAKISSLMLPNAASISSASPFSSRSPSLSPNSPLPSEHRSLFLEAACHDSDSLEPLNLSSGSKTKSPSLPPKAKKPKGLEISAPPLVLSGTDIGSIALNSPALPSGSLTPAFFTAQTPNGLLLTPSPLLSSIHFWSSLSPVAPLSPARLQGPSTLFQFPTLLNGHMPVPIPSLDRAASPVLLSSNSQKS
# How it was run: as §1
# FEV = target: T7, FEV (Homo sapiens, UniProt Q99581 1-238); conditions: protein: recombinant; tags: N-terminal GST; dsDNA, one strand shown
# T7 sequence: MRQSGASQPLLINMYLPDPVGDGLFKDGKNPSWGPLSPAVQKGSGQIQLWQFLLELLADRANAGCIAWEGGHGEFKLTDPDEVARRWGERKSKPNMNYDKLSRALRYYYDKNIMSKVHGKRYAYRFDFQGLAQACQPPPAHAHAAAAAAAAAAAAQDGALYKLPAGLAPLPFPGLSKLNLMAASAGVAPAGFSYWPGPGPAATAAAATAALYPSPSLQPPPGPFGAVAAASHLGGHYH
# How it was run: as §1
# ETV5 = ETV5 (Homo sapiens, UniProt P41161 1-510); conditions: protein: recombinant; tags: N-terminal GST; dsDNA, one strand shown
# ETV5, sequence (P41161 whole entry): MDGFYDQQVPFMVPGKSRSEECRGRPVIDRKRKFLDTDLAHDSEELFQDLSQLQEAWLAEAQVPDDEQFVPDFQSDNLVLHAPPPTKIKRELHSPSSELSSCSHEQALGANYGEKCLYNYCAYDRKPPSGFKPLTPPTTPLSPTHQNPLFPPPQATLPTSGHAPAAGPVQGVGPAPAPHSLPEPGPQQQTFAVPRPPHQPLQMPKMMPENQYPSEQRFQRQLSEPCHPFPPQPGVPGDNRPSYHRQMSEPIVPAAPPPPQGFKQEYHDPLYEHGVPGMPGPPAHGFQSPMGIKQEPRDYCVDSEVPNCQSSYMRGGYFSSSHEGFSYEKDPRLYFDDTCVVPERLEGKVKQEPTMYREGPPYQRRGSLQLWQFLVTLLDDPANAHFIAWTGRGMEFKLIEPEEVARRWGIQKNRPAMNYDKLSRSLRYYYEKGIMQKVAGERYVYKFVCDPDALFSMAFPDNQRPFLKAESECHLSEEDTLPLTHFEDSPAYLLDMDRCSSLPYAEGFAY
# How it was run: as §1
# HSF1 = HSF1 (Homo sapiens, UniProt Q00613 1-529); conditions: protein: recombinant; tags: N-terminal GST; chain copies: 3; dsDNA, one strand shown
# HSF1, sequence (Q00613 whole entry): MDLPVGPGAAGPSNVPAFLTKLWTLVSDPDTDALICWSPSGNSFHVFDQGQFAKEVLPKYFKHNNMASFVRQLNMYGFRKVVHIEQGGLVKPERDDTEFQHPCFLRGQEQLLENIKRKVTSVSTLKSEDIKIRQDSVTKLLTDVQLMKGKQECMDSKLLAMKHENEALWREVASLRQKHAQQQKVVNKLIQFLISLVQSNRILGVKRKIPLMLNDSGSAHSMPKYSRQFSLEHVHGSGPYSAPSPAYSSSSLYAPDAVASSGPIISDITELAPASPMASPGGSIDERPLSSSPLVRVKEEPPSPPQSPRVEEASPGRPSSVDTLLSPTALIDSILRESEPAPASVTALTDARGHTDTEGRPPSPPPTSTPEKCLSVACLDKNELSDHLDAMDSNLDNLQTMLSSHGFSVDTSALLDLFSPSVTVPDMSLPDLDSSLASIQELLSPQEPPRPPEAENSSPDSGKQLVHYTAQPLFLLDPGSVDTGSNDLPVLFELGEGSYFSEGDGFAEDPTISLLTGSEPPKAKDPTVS
# How it was run: as §1
# SPIC = target: T8, SPIC (Homo sapiens, UniProt Q8N5J4 1-248); conditions: protein: recombinant; tags: N-terminal GST; dsDNA, one strand shown
# T8 sequence: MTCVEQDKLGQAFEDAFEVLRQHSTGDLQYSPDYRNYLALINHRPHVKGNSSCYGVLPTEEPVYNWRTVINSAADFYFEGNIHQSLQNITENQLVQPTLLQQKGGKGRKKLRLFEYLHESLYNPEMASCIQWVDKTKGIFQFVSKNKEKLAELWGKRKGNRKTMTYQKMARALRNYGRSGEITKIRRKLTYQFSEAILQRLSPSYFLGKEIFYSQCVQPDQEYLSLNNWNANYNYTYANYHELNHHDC
# How it was run: as §1
# ELF4 = ELF4 (Homo sapiens, UniProt Q99607 1-663); conditions: protein: recombinant; tags: N-terminal GST; dsDNA, one strand shown
# ELF4, sequence (Q99607 whole entry): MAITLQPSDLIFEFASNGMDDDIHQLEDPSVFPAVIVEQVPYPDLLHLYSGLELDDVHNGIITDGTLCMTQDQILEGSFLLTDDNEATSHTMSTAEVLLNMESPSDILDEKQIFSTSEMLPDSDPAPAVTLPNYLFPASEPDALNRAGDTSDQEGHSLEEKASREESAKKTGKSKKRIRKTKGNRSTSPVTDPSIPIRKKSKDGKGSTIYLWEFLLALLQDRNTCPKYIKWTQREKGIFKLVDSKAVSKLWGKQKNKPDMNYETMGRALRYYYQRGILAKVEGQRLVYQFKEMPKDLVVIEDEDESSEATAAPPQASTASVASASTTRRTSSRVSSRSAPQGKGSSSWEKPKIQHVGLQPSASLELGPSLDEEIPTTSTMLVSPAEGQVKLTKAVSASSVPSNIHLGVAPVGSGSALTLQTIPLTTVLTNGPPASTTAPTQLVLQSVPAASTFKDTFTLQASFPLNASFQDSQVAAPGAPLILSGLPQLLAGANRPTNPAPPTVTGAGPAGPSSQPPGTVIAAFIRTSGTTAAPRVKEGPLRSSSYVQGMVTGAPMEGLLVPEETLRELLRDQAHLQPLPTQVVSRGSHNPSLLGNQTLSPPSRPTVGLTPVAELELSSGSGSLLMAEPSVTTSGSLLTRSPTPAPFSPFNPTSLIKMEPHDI
# How it was run: as §1
# ELK4 = target: T9, ELK4 (Homo sapiens, UniProt P28324-2 1-405); conditions: protein: recombinant; tags: N-terminal GST; dsDNA, one strand shown
# T9 sequence: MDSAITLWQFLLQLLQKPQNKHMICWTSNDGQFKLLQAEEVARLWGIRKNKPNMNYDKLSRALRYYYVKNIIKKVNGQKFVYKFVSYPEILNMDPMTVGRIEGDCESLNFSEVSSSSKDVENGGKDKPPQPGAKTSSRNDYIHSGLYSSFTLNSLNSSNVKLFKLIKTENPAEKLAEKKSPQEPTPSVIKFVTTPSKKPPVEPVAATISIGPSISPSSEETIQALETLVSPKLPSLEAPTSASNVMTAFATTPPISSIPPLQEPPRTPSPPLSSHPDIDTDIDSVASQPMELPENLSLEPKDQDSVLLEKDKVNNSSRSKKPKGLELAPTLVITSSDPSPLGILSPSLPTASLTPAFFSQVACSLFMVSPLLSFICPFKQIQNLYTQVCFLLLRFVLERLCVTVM
# How it was run: as §1
# ETV2 = target: T10, ETV2 (Homo sapiens, UniProt O00321 1-342); conditions: protein: recombinant; tags: N-terminal GST; dsDNA, one strand shown
# T10 sequence: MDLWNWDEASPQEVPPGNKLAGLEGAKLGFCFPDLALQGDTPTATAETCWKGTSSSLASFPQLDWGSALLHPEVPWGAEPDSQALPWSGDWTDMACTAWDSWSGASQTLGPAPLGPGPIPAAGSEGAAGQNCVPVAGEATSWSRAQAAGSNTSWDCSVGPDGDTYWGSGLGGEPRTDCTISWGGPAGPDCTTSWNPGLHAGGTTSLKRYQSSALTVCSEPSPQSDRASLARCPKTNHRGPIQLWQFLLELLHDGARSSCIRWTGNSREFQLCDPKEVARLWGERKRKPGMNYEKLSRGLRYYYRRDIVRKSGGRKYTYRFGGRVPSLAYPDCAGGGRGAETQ
# How it was run: as §1
# ELF3 = target: T11, ELF3 (Homo sapiens, UniProt P78545 1-371); conditions: protein: recombinant; tags: N-terminal GST; dsDNA, one strand shown
# T11 sequence: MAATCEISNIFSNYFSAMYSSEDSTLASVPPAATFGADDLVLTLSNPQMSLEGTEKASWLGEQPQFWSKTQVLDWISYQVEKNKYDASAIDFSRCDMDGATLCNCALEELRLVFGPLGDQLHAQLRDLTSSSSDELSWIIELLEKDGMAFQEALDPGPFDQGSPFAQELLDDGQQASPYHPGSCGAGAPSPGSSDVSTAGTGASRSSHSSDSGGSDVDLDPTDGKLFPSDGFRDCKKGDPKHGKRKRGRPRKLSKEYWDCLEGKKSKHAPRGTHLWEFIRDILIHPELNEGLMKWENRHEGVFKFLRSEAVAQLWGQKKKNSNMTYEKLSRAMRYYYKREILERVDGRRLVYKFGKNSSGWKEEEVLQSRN
# How it was run: as §1
# CRX = CRX (Homo sapiens, UniProt O43186 1-299); conditions: protein: recombinant; tags: N-terminal GST; dsDNA, one strand shown
# CRX, sequence (O43186 whole entry): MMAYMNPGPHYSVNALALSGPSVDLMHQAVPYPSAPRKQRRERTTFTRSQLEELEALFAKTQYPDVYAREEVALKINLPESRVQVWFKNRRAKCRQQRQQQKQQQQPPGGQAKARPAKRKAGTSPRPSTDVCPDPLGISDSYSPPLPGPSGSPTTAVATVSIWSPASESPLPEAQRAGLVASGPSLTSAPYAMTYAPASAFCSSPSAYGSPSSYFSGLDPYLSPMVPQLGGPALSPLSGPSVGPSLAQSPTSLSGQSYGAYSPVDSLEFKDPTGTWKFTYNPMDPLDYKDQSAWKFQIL
# How it was run: as §1
# ETV1 = ETV1 (Homo sapiens, UniProt P50549 1-477); conditions: protein: recombinant; tags: N-terminal GST; dsDNA, one strand shown
# ETV1, sequence (P50549 whole entry): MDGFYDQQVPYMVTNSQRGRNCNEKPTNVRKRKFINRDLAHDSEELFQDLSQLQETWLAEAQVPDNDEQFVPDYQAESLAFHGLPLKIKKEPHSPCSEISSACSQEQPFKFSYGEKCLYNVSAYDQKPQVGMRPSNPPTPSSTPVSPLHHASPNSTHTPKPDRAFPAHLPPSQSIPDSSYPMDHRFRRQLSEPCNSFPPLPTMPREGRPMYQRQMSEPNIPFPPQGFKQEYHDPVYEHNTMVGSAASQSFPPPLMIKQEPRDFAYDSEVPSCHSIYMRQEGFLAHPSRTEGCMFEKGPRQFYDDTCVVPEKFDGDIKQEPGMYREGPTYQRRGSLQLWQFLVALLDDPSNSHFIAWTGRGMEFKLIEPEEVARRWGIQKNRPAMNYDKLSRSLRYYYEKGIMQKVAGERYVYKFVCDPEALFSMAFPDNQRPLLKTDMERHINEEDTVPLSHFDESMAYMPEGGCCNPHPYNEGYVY
# How it was run: as §1
sequence,measurement,setting,value
CGAATT,binding signal,FLI1,"1.13 fold enrichment (6-mer frequency, TF over GST control)"
same,binding signal,ELK1,"1.1 fold enrichment (6-mer frequency, TF over GST control)"
same,binding signal,GABPA,"1.27 fold enrichment (6-mer frequency, TF over GST control)"
same,binding signal,ERG,"1.23 fold enrichment (6-mer frequency, TF over GST control)"
same,binding signal,ELF1,"1.2 fold enrichment (6-mer frequency, TF over GST control)"
same,binding signal,EHF,"1.19 fold enrichment (6-mer frequency, TF over GST control)"
same,binding signal,SPI1,"1.22 fold enrichment (6-mer frequency, TF over GST control)"
same,binding signal,SPIB,"1.23 fold enrichment (6-mer frequency, TF over GST control)"
same,binding signal,ELK3,"1.23 fold enrichment (6-mer frequency, TF over GST control)"
same,binding signal,FEV,"1.14 fold enrichment (6-mer frequency, TF over GST control)"
same,binding signal,ETV5,"1.21 fold enrichment (6-mer frequency, TF over GST control)"
same,binding signal,HSF1,"1.79 fold enrichment (6-mer frequency, TF over GST control)"
same,binding signal,SPIC,"1.25 fold enrichment (6-mer frequency, TF over GST control)"
same,binding signal,ELF4,"1.17 fold enrichment (6-mer frequency, TF over GST control)"
same,binding signal,ELK4,"1.36 fold enrichment (6-mer frequency, TF over GST control)"
same,binding signal,ETV2,"1.02 fold enrichment (6-mer frequency, TF over GST control)"
same,binding signal,ELF3,"1.18 fold enrichment (6-mer frequency, TF over GST control)"
same,binding signal,CRX,"1.63 fold enrichment (6-mer frequency, TF over GST control)"
same,binding signal,ETV1,"1.15 fold enrichment (6-mer frequency, TF over GST control)"
